# Source: ChEMBL document CHEMBL4513146, “CO-ADD screening of Karazin Kharkiv National University (Ukraine) compounds”
# Measured potencies and affinities stand elsewhere.
# Experiments:
# Klebsiella pneumoniae = settings: Concentration 32 ug.mL-1;; ASSAY_TEST Inhibition of Bacterial Growth; detection method Absorption (OD600); MEDIA CAMHB; plate type 384well; NBS; CORNING #3640; time 18 hr
# Candida albicans = settings: Concentration 32 ug.mL-1; ASSAY_TEST Inhibition of Fungal Growth; detection method Absorption (OD530)
# Cryptococcus neoformans = settings: Concentration 32 ug.mL-1; ASSAY_TEST Inhibition of Fungal Growth; detection method Resazurin; Absorption (OD600-OD570); plate type 384well; NBS; CORNING #3640
SMILES,Inhibition (Klebsiella pneumoniae),Inhibition (Candida albicans),Inhibition (Cryptococcus neoformans)
Cc1cc(C)cc(Nc2nc(C)cc3nn(CC(=O)NC4CCCC4)c(=O)n23)c1,17.93%,3.67%,-8.76%
CCc1nnc2c(SCC(=O)Nc3ccc(C)cc3Br)nc3ccccc3n12,6.8%,1.54%,-14.73%
O=C(Cn1nc2c3cc(-c4ccccc4)nn3ccn2c1=O)N1CCN(c2ccccc2F)CC1,9.85%,1.75%,-28.45%
COc1ccc(-c2cc3c4nnc(SCC(=O)NCc5ccccc5)n4ccn3n2)cc1,-10.83%,19.83%,-19.87%
O=C(Cn1nc2c(Sc3cccc(F)c3)nccn2c1=O)Nc1ccc(F)c(Cl)c1,-2.81%,9.34%,-8.73%
CCCn1c(=O)c2sccc2n2c(=O)n(CC(=O)c3cc(C)ccc3C)nc12,9.58%,6.28%,-24.9%
Cc1nnc2ccc(S(=O)(=O)N(Cc3ccccc3F)c3cc(F)cc(F)c3)cn12,-4.61%,2.54%,-9.43%
CCOc1ccc(NC(=O)Cn2c(=O)c3nnc(C(C)C)n3c3ccccc32)cc1,4.3%,1.75%,-9.3%
COc1ccc(NC(=O)Cn2nc3c(Oc4ccccc4)nccn3c2=O)cc1,8.21%,3.81%,-6.99%
CCC(Sc1nnc2c(=O)n(-c3ccc(C)c(C)c3)ccn12)C(=O)Nc1cc(OC)ccc1OC (stereo unspecified),5.57%,2.66%,-6.72%
O=c1c2nnc(SCc3ccccc3F)n2ccn1-c1ccc(Br)cc1,15.43%,3.99%,-9.71%
COc1cccc(-c2noc(Cn3nc4ccc(-c5ccc(C)c(C)c5)nn4c3=O)n2)c1OC,9.19%,-0.69%,-10.63%
Cc1nnc2ccc(S(=O)(=O)N(Cc3ccccc3F)c3ccc(F)cc3)cn12,5.62%,1.21%,-9.05%
CCCCOc1ccc(-c2cc3c4nnc(SCC(=O)Nc5cc(F)ccc5C)n4ccn3n2)cc1,-4.04%,9.93%,-31.79%
CCCN(C)c1nccn2c(=O)n(CC(=O)Nc3cccc(C(C)=O)c3)nc12,4.82%,2.07%,-8.37%
COc1cc(NC(=O)Cn2nc3ccc(SCc4ccc(Cl)cc4)nn3c2=O)cc(OC)c1,1.27%,5.86%,-31.85%

SMILES,Inhibition (Klebsiella pneumoniae),Inhibition (Candida albicans),Inhibition (Cryptococcus neoformans)
Cc1cc(C)c(NC(=O)Cn2nc3c(N4CCCC(C)C4)nccn3c2=O)c(C)c1 (stereo unspecified),-3.43%,-1.23%,-2.74%
Cc1ccc(Cl)cc1NC(=O)CSc1nnc2ccc(C(=O)Nc3cccc(F)c3)cn12,3.53%,4.15%,-1.38%
Cc1cccc(Sc2nccn3c(=O)n(CC(=O)N4CCN(c5ccccc5)CC4)nc23)c1,4.67%,0.98%,-15.76%
COc1cccc(-n2ccn3c(SCC(=O)Nc4cc(Cl)ccc4OC)nnc3c2=O)c1,5.24%,13.1%,-11.15%
CCOc1ccc(-n2ccn3c(SCC(=O)Nc4ccc(F)cc4F)nnc3c2=O)cc1,15.47%,3.41%,-5.09%
CCOc1ccc(-n2ccn3c(SCC(=O)Nc4cc(Cl)ccc4OC)nnc3c2=O)cc1,12.81%,1.86%,-5.56%
COc1cccc(-n2ccn3c(SCC(=O)Nc4ccc(F)cc4F)nnc3c2=O)c1,3.3%,4.17%,-12.76%
CCOc1ccccc1NC(=O)Cn1nc2c(N3CCN(c4ccccc4C)CC3)nccn2c1=O,-9.36%,21.63%,-5.29%
COc1cc(NC(=O)Cn2nc3c(SC4CCCCC4)nccn3c2=O)cc(OC)c1,18.11%,13.52%,-27.94%
COc1cccc(Sc2nc3ccccc3n3c(=O)n(CC(=O)Nc4ccc(C)c(C)c4)nc23)c1,5.05%,20.61%,-4.85%
Cc1cc(C)cc(NC(=O)Cn2nc3c(N4CCCC4)nccn3c2=O)c1,18.22%,0.29%,-23.65%
COc1ccc(NC(=O)Cn2c(=O)c3nnc(C(C)C)n3c3ccccc32)cc1,10.47%,4.15%,-13.18%
O=C(Cn1nc2c(N3CCOCC3)nccn2c1=O)Nc1ccc2c(c1)OCO2,20.48%,1.5%,-14.42%
CC(C)c1nnc2c(=O)n(CC(=O)Nc3ccc(C#N)cc3)c3ccccc3n12,6.44%,0.24%,-24.39%
CCCCc1ccc(NC(=O)Cn2nc3c(Sc4ccccc4)nccn3c2=O)cc1,5.15%,28.09%,-10.74%
O=c1c2nn(Cc3c(F)cccc3Cl)c(=O)n2ccn1-c1ccccc1,15.43%,1.25%,-4.81%
